Compound activity: PubChem BioAssay, National Center for Advancing Translational Sciences (NCATS)
Vaccinia Venus: qHTS for Stage-Specific Inhibitors of Vaccinia Orthopoxvirus: Venus Reporter Primary qHTS | Potency, µM (highest dose often 36.5 µM), for inactives: at the highest dose activity change, negative = inhibition, most hits filed as inhibitors | AID 720580, 2013 | Vaccinia virus Venus reporter expression, fluorescence | 330,000 tested, 0.46% active; calls by dose curve; tested in A549 cells; also: potency is read from the fitted curve at half-maximal effect; nearly all actives have a fitted effect of over 30% in size
VACV mCherry inh: qHTS for Stage-Specific Inhibitors of Vaccinia Orthopoxvirus: mCherry Reporter Primary qHTS; Vaccinia virus mCherry reporter infection, fluorescence; Potency, µM (top dose mostly 36.5 µM), for inactives: at the top dose activity change, negative = inhibition, most hits filed as inhibitors; 310,000 tested, 0.63% active; calls by dose curve; tested in A549 cells; also: potency is read from the fitted curve at half-maximal effect; nearly all actives have a fitted effect of over 35% in size
FMDV inh: High Throughput Screening for Foot and Mouth Disease Virus Antivirals | 410,000 tested, 1.2% active | Potency, µM (highest dose often 57.9 µM), inactives show at the top dose activity change, negative = inhibition, actives largely listed as inhibitors | FMDV antiviral cell-based qHTS; calls by dose curve; tested in HEK293T cells; also: read-out not given here; potency is read from the fitted curve at half-maximal effect; nearly all actives have a fitted effect of over 45% in size
HCMV inh: qHTS Assay for inhibitors of the human cytomegalovirus (HCMV). HFF cells, HCMV-luciferase reporter, 72 h; hits give low values. activity change, negative = inhibition, % at 57.5 µM. 410,000 tested, 4.5% active. AID 1259415, 2018; in the data active = activity change below about -60%; inconclusive = no clear call, values can overlap the other calls; inactive = above about -39%
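Cell-based, HFFs, 1000 cells/well, 16 h 37C; cpds in DMSO + HCMV-luc, MOI 1 PFU/cell; 72 h 37C; OneGlo luminescence after 5 min RT; norm. to buffer vs Salinomycin 10uM.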
Sm TGR inh: qHTS Assay for the Inhibitors of Schistosoma Mansoni Peroxiredoxins; Schistosoma mansoni thioredoxin glutathione reductase (TGR), Q962Y6; Potency, µM (series often up to 114 µM), for the others: at the top dose activity change, negative = inhibition, actives largely listed as inhibitors; 360,000 tested, 3% active; purified TGR, DTNB reduction, TNB absorbance 405 nm; also: potency is read from the fitted curve at half-maximal effect; nearly all actives have a fitted effect of over 60% in size
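Kinetic colorimetric format: TGR-catalysed, NADPH-driven DTNB reduction monitored via TNB absorbance. Enzyme dispensed at 20 nM; compound exposure 15 min at room temperature before reaction start.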
HCV inh: qHTS Assay for Inhibitors of Hepatitis C Virus (HCV); Potency, µM (series often up to 41.8 µM), inactives show at the top dose activity change, negative = inhibition, actives largely listed as inhibitors; 340,000 tested, 3.4% active; Huh7.5.1 HCVcc-Cre infection, luciferase reporter, 44 h; AID 651820, 2012; also: potency is read from the fitted curve at half-maximal effect
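Cells seeded at 1,000/well and cultured 4 h, then compounds added followed by HCVcc-Cre virus (~0.5 moi). After 44 h further culture, luciferase substrate was added, plates held 15 min at room temperature, and luminescence read for 15 sec.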
* hit, by the source's call; i = inactive; ? = inconclusive; / = no result given; ! = not active in a repeat; [ ] = remark or other dose. A selection: hits, their analogues and other compounds. The true share with any hit is near 9.3%. Unless noted, calls follow the shape of the dose curve; as a rule, active = well fitted curve in the direction sought with a large enough effect; inconclusive = small, poorly fitted or top-dose-only effect, or another doubt; inactive = no such curve, though single readings can be large; an effect the other way counts as inactive or inconclusive. % is scaled to controls: 0 for no effect and ±100 for the full control effect.

SMILES	Vaccinia Venus	VACV mCherry inh	FMDV inh	HCMV inh	Sm TGR inh	HCV inh
CN1CCN(c2ccc(CNC[C@H]3O[C@@H](n4cnc5c(=O)[nH]c(N)nc54)[C@H](O)[C@@H]3O)c(S(C)(=O)=O)c2)CC1	-6.5%	1.5%	-19.5%	2.2	/	/
O=C(CN1C(=O)CCS(=O)(=O)c2ccccc21)NCc1ccccc1	-17.4%	-25.9%	-1.8%	-4.2	-23.1%	5.4%
FC(F)(F)c1ccc(C2[C@H]3CN(Cc4ccc(-c5ccccc5)cc4)[C@H](c4ccccc4)C34CC2(c2cccnc2)C4)cc1 (stereo partly specified)	-7.7%	?	-7.8%	?	-4.3%	5.8%
CCN(CC(=O)Nc1ccc(NC(C)=O)cc1)C(=O)c1cc(-c2ccccc2)nn1-c1ccccc1	-19.6%	-0.9%	-10.4%	-22.9	-0.5%	-24.6%
COc1ccc(NC(=S)Nc2ccc3nccnc3c2)cc1	?	-13.3%	16.3%	-7.3	31.6µM*	-3.3%
O=C(O)CSc1nnc(-c2cccc(S(=O)(=O)N3CCCCC3)c2)o1	-2.7%	9.5%	-9.1%	6.5	2.7%	6.0%
O=C(COc1ccc(S(=O)(=O)N2CCOCC2)cc1)NCc1ccccc1	7.5%	-7.6%	-0.1%	-6.3	-3.7%	21.0%
CCCCN=c1scc(-c2ccc3c(c2)NC(=O)CO3)n1N=C1CCCC1	/	/	25.1µM*	-75.6*	?	7.94µM*
Cc1ccc(-n2nnnc2SC(C)C(=O)Nc2ccccc2-c2ccccc2)cc1 (stereo unspecified)	2.3%	i	-22.7%	-61.1*	2.4%	7.6%
CCOc1ccc(NC(=O)CNc2cccc(S(=O)(=O)N3CCCCCC3)c2)cc1OCC	/	/	?	0.0	/	11.2µM*
O=C1c2sc3nc4c(c(=O)n3c2C(=O)N1c1ccccc1)CCC4	-6.1%	/	?	?	17.8µM*	5.3%
Cc1ccc(-n2c(-c3cccs3)nc3nc4ccccc4nc32)cc1	/	/	/	-63.0*	4.7%	7.0%
CC(C)(C)n1ncc2c(=O)n(CC(=O)c3ccccc3)cnc21	-16.3%	-2.8%	7.2%	24.0	?	-15.8%
CC1=[N+](C)c2c(ccc3cccnc23)C1(C)C	24.8%	214.7%	?	-107.8*	19.6%	?
COc1ccc(Cl)cc1C(=O)NCc1ccco1	/	/	-18.9%	?	44.7µM*	?
COc1cccc(CNC(=O)Cc2c(C(=O)O)[nH]c3ccccc23)c1	-9.0%	i	-6.9%	6.1	-1.1%	8.0%
O=C(CN1CCN(c2ccc(O)cc2)CC1)Nc1ccc2c(c1)OCCCO2	/	/	?	?	?	6.31µM*
O=C(NCCN1CCOCC1)c1ccc(/C=C2\Sc3ccccc3N(Cc3ccccc3F)C2=O)cc1	/	/	?	-34.9	-2.1%	?
CC1(C)Cc2ccccc2C(/C(=N\Nc2cccc(Cl)c2)C(N)=O)=N1	?	?	?	-101.8*	-0.2%	?
COc1ccccc1-c1nc(-c2ccccn2)no1	-8.0%	-10.3%	-72.0%	?	6.3%	?
Cc1nc2c(O)c3c(c(O)c2nc1C)C1C=CC3CC1	-25.1%	-4.0%	7.08µM*	-16.9	/	7.94µM*
Cc1cc(C)c(NC(=O)COC(=O)c2c(C)noc2C)c(Cl)c1	/	/	-7.7%	-16.1	-9.5%	?
CCOC(=O)c1csc(NC(=O)c2ccc3c(c2)OCCO3)n1	-24.7%	-12.2%	-36.4%	/	-1.2%	14.1µM*
CCN(c1cccc2ccccc12)S(=O)(=O)c1cccs1	/	/	-19.0%	?	/	-21.8%
CN(CC(=O)Nc1nc2ccc(F)cc2s1)S(=O)(=O)c1ccc(Cl)cc1	?	-26.4%	/	-14.3	-17.2%	?
SMILES	Vaccinia Venus	VACV mCherry inh	FMDV inh	HCMV inh	Sm TGR inh	HCV inh
CSc1nsc(SCC(=O)Nc2ccc(C(=O)O)cc2)n1	-23.1%	i	7.1%	55.1	-0.7%	15.2%
O=C(N/N=C/c1ccc(N2CCOCC2)cc1)c1ccccc1OCCOc1ccccc1	-19.5%	-29.6%	?	4.3	-22.2%	8.91µM*
CCOc1ccccc1N(CC(=O)Nc1cc(OC)ccc1OC)S(=O)(=O)c1ccccc1	/	/	-15.4%	-102.2*	3.4%	?
CCCOc1ccccc1C(=O)N(Cc1cccc(Br)c1)C1CCS(=O)(=O)C1 (stereo unspecified)	-10.4%	-3.1%	0.708µM*	-31.5	0.7%	14.5%
O=C1CCCC2=C1C(c1ccc(O)c(O)c1)c1c(ccc3ncccc13)N2 (stereo unspecified)	-3.0%	-12.6%	9.9%	-14.4	?	8.6%
CSc1ccc(CCNC(=O)c2ccc3c(c2)nc2n3CCCCC2)cc1	-7.2%	-2.1%	-27.8%	-76.3*	1.6%	/
Clc1ccccc1OCc1nc(-c2ccccn2)no1	1.0%	21.6%	43.8%	55.8	-1.7%	?
Cc1cc(NC(=O)CCC(=O)N(CCC(C)C)C(C(=O)NC2CCCC2)c2ccccc2C)no1 (stereo unspecified)	-8.5%	-16.7%	-11.7%	-21.5	3.1%	7.1%
COc1ccc(N(C)S(=O)(=O)c2cccc(C(=O)OCC(=O)c3c(N)n(C)c(=O)n(C)c3=O)c2)cc1	-17.0%	-12.3%	22.4µM*	?	/	?
COc1ccc(/C=N\NC(=O)c2ccc(F)cc2)cc1COc1ccccc1C(N)=O	-14.8%	-21.6%	?	18.1	28.2µM*	?
COc1cccc2cc(C(=O)C3=C(O)C(=O)N(CCN4CCOCC4)C3c3ccc(Cl)cc3)oc12 (stereo unspecified)	-5.7%	i	-6.3%	13.1	39.8µM*	0.8%
COc1cccc(/C=N/Nc2cc(-n3nc(C)cc3-c3ccccc3)ncn2)c1O	?	12.6µM*	?	-96.1*	-3.4%	5.62µM*
CC(=O)Nc1ccc(N=NN2CCOCC2)cc1	-8.3%	-8.2%	19.5%	-38.8	8.91µM*	9.3%
CCOC(=O)C1(C)CCCN1C(=O)c1ccc(Cl)nc1 (stereo unspecified)	-6.1%	1.9%	-11.5%	6.6	/	/
CCCCNC(=O)[C@H](Cc1c[nH]c2ccccc12)NC(=O)c1ccccc1Cl	/	/	40.9%	19.4	-18.1%	-4.9%
COc1ccc(C(=O)N/N=C\c2ccc(OC)c(COc3ccccc3Br)c2)c(OC)c1	/	/	-22.9%	-18.2	-12.4%	17.8µM*
